RORg inh: blocks mouse ROR gamma transcriptional activity; P51450; Drosophila S2 Gal4-RORgamma UAS-luciferase reporter, 20 h; Potency, µM (series often up to 53.6 µM), inactives show at the top dose activity change, negative = inhibition, actives largely listed as inhibitors; hit rate 5.4% among 310,000; further: nearly all actives have a fitted effect of over 60% in size
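ROR gamma transcriptional activity was tracked as Gal4-UAS luciferase output in stably transfected Drosophila Schneider cells, with compound added 1 hr before 700 uM copper sulfate induction and a 20 hr ambient-temperature incubation.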
ELG1 repair inh: ELG1-dependent DNA repair inhibition; HEK293T ELG1-luciferase reporter, luminescence, 16 h; DNA damage induced by 5-fluorouridine; Potency, µM (series often up to 46.1 µM), for inactives: at the highest dose activity change, negative = inhibition, usual class: inhibitors; hit rate 2.3% among 330,000; further: nearly all actives have a fitted effect of over 55% in size
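DMSO vehicle served as the neutral condition. Each well held 2,000 cells given 5-fluorouridine plus compound; after 16 hr at 37 °C/5% CO2, ONE-Glo was added and luciferase measured 30 min later.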
VP16 counter: Gal4-VP16 reporter inhibition counter-screen. Drosophila S2 Gal4-VP16 UAS-luciferase, luminescence, 20 h. hit rate 3.5% among 310,000. AID 2546. Potency, µM (titrated, usually from 53.6 µM), without a hit: at the top dose activity, negative = inhibition, actives largely listed as inhibitors;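 further: Gal4-VP16 expression switched on by copper sulfate through the metallothionein promoter; nearly all actives have a fitted effect of over 50% in size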
DT40 TDP1 no CPT: qHTS for Inhibitors of human tyrosyl-DNA phosphodiesterase 1 (TDP1): qHTS in cells in absence of CPT | hit rate 15% among 420,000 | DT40 Tdp1-/- hTDP1 cells, no CPT, ATP luminescence, 48 h | Potency, µM (series often up to 46.2 µM), for inactives: top-dose activity change, negative = growth inhibition, usual class: inhibitors; further: nearly all actives have a fitted effect of over 55% in size
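Compound effects on proliferation are scored in DT40 Tdp1-/-;hTDP1 cells in the absence of CPT. ATP levels (CellTiter-Glo luminescence) are recorded after a ≥48 hr, 37 °C incubation.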
TDP1 cell CPT: DT40-hTDP1 cell growth loss with CPT | chicken DT40 Tdp1-/-;hTDP1 cells + 20 nM CPT, ATP luminescence, 48 h | AID 686979 | hit rate 12% among 420,000 | Potency, µM (highest dose often 46.2 µM), for the others: at the highest dose activity change, negative = growth inhibition, hits mostly inhibitors; further: nearly all actives have a fitted effect of over 55% in size
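Cell growth measured by CellTiter-Glo luminescence after a minimum 48 h, 37 C compound exposure with 20 nM CPT in Tdp1-knockout DT40 cells stably expressing hTDP1, seeded 400/well; qHTS titration format.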
ALOX12 inh: ALOX12 (human) lipoxygenase inhibition; purified 12hLO, xylenol orange hydroperoxide absorbance; P18054; hit rate 1.1% among 580,000; Potency, µM (doses to about 108 µM), for inactives: at the highest dose activity change, negative = inhibition, actives largely listed as inhibitors
Target sequence (P18054 whole entry, looked up): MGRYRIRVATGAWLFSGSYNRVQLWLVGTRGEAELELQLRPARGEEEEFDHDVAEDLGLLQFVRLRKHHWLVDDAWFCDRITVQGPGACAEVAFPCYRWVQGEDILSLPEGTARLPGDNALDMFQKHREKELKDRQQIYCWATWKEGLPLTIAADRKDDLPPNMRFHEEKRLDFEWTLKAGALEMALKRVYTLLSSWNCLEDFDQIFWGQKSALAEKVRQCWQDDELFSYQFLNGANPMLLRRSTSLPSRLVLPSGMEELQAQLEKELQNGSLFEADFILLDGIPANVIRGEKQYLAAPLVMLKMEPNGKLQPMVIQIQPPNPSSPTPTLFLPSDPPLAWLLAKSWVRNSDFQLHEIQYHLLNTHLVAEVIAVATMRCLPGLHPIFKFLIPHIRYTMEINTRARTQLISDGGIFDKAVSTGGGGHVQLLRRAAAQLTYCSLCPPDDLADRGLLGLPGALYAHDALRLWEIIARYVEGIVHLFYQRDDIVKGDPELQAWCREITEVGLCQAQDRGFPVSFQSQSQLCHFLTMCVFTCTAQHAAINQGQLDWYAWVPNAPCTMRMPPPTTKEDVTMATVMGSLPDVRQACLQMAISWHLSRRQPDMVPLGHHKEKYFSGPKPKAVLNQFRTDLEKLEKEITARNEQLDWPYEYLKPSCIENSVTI
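Purified human 12hLO (150 nM final) in 25 mM Hepes, 0.01% Triton X-100, pH 7.0 was preincubated 15 min at room temperature with compound. Then 40 uM arachidonic acid was added, 30 min. Hydroperoxide was read by Fe-XO absorbance ratio 573/405 nm.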
* marks the source's active call; other numbers are inactive results; i = inactive; ? = inconclusive; . = no result shown; [ ] = dose if it differs, or a comment. Compounds with a hit are over-represented: about 15% of the library has one in this group of screens. The call rests on the fitted dose curve; in most records, active means well fitted curve in the direction sought with a large enough effect; inconclusive means small, poorly fitted or top-dose-only effect, or another doubt; inactive means no such curve, though single readings can be large; an effect the other way counts as inactive or inconclusive. On the % scale 0 is the no-effect control and ±100 the full control effect; potency means the concentration at half of the fitted maximal effect.

SMILES | RORg inh | ELG1 repair inh | VP16 counter | DT40 TDP1 no CPT | TDP1 cell CPT | ALOX12 inh
CC(C)CC(N)c1ccccc1 (configuration not stated) | . | . | . | . | . | -6.8%
O=[N+]([O-])c1ccccc1/C=C1\C=Cc2ccccc21 | . | . | . | -24.4% | 7.6% | .
Cc1ccc(NC(=O)CN2CCc3ccccc3C2)cc1S(=O)(=O)N1CCOCC1 | ? | ? | -8.4% | ? | ? | -2.8%
O=C(Nc1cccnc1)c1ccc(CN2CCc3ccccc3C2)cc1 | 32.5% | 8.2µM* | 5.8% | 16.4µM* | ? | 0.0%
COc1cc(SC)c(OC)cc1CN1CCC2(CC(=O)NC2=O)C1 (configuration not stated) | . | . | . | . | . | 24.8%
C[N+]1(CC2COC(c3ccccc3)(C3CCCCC3)O2)CCCCC1 (configuration not stated) | 0.8% | . | -7.4% | 5.96µM* | -94.5% | ?
O=C(C(Sc1nc2ccccc2o1)c1ccccc1)N1CCCC1 (configuration not stated) | . | . | . | . | . | -7.2%
O=C(Nc1cccnc1)c1ccc(-c2cc(Cl)ccc2Cl)o1 | -13.0% | ? | 6.2%[10 µM] | 20.6µM* | ? | ?
Cn1c(CCC(=O)Nc2cc(S(C)(=O)=O)ccc2Cl)nc2cc(S(=O)(=O)N3CCOCC3)ccc21 | . | ? | . | -3.1% | 4.8% | 44.7µM*
CCCNS(=O)(=O)c1cc(-c2nn3c(C)nnc3c3ccccc23)ccc1C | . | . | . | 18.4µM* | ? | ?
COc1cccc(N2CCN(C(=S)Nc3ccccc3)CC2)c1 | -12.7%[1.91 µM] | -10.5% | ? | -11.9% | 1.2% | 0.0%
O=C(O)c1ccc(N/N=C/c2cc3cc4c(cc3nc2Cl)OCCO4)cc1 | 2.51µM* | ? | 3.98µM* | ? | ? | -14.5%
COc1ccc(NC(=O)CC2SC3=NCCN3C2=O)cc1 (configuration not stated) | -0.4% | -3.5% | 4.4%[10 µM] | 3.5% | 9.4% | 5.5%
CCc1ccccc1NC(=O)CCCn1c(=O)c2cccn2c2ccccc21 | . | . | . | 16.4µM* | ? | 1.7%
Cc1cccc2c1nc1n2[C@@H](CNC2CCC2)COC1 | . | . | . | . | . | 5.2%[176 µM]
CCOC(=O)c1c(NC(=O)C(=O)NCc2ccccc2)sc2c1CC(C)(C)OC2 | . | . | . | . | . | 15.8%
c1cc2c(cc1Nc1nc(CN3CCOCC3)nc3sc4c(c13)CCCC4)CCC2 | . | . | . | . | . | 27.9%
N=C(C[C@@H](O)COc1ccccc1-c1ccccc1)N1CCCCC1 | -7.3% | . | 4.1% | 3.76µM* | 2.99µM* | ?
CC(=O)Nc1ccc(NC(=O)c2ccc(-c3ccccc3Cl)o2)cc1 | . | 7.7% | . | -27.8% | ? | ?
c1cn(-c2ncnc3ccc(-c4ccoc4)cc23)cn1 | 4.47µM* | . | ? | 23.1µM* | 18.4µM* | -30.4%
O=C(NCCc1ccccc1)c1ccc(Br)o1 | 8.0% | ? | -1.4% | -20.3% | ? | 10.6%
CCCc1noc(-c2ccn3c(CNC(=O)c4ccccc4Cl)nnc3c2)n1 | . | . | . | . | . | 39.8µM*
C/C=C/CC(C)C(O)C1C(=O)NC(CC)C(=O)N(C)CC(=O)N(C)C(CC(C)C)C(=O)NC(C(C)C)C(=O)N(C)C(CC(C)C)C(=O)NC(C)C(=O)NC(C)C(=O)N(C)C(CC(C)C)C(=O)N(C)C(CC(C)C)C(=O)N(C)C(C(C)C)C(=O)N1C (configuration not stated) | -1.2% | . | -18.9% | . | . | -6.2%
COc1c(O[C@H]2O[C@@H](CO)[C@@H](O)[C@@H](O)[C@@H]2O)cc2c(c1OC)-c1ccc(SC)c(=O)cc1[C@H](NC(C)=O)CC2 | -3.5%[16.9 µM] | . | -9.6%[17 µM] | . | . | .
CCOC(=O)C1=CCN(S(=O)(=O)c2ccc(Cl)cc2)C1c1cccc(C)c1 (configuration not stated) | . | . | . | ? | ? | 30.9%
SMILES | RORg inh | ELG1 repair inh | VP16 counter | DT40 TDP1 no CPT | TDP1 cell CPT | ALOX12 inh
CS(=O)(=O)c1ccc(-c2ccc3c(c2)CC(CNC(=O)C2(N4CCOCC4)CCCCC2)O3)cc1 (configuration not stated) | . | . | . | 16.4µM* | -13.2%[9.04 µM] | 13.8%
COc1ccc(NC(=O)COC(=O)c2c3c(nc4ccccc24)CCCC3)cc1 | -5.7% | 16.4µM* | -5.8% | ? | ? | -11.2%
O=C(NNC(=S)Nc1ccccc1Cl)c1ccccc1 | 12.6µM* | ? | -22.0% | -0.5% | 0.0% | i
Cc1cccc(CC(CC(=O)O)C(=O)O)c1 (configuration not stated) | . | . | . | . | . | -4.5%
COc1ccc(CCNC(=O)C(=O)Nc2ccc(C)c(C)c2)cc1 | . | . | . | -6.3% | -1.3% | -13.5%
COc1ccc(Cc2nnc(SCC(=O)Nc3ccc(C)cc3C)[nH]c2=O)cc1 | . | 3.8% | . | ? | 4.2% | -22.5%
O=C(Nc1ccccc1)C1Cc2c(-c3cccc(F)c3)ccnc2O1 (configuration not stated) | . | . | . | ? | 20.6µM* | -8.7%
COc1ccc2oc(=O)cc(CN3CCN(C(=O)c4c(F)cccc4F)CC3)c2c1 | . | . | . | . | . | -4.4%
CCN1CCN(Cc2ccc(NC(=O)c3cc(NC(=O)c4cc5cccc(OC)c5o4)cc(OC)c3)cc2C(F)(F)F)CC1 | ? | -17.2% | ? | 4.61µM* | 5.8µM* | -98.3%
COc1cc(/C=C/c2nc(C#N)c(NC3CC3)o2)cc(OC)c1OC | . | . | . | . | . | -51.3%
Cc1ccc(S(=O)(=O)N(CC(=O)Nc2ccc(F)cc2F)Cc2ccc(F)cc2)cc1 | . | . | . | 20.6µM* | 18.4µM* | -19.6%
N#Cc1ccc(COC(=O)c2ccccc2SCC2CCCO2)cc1 (configuration not stated) | . | . | . | . | . | 17.4%
c1ccc2c(OCCCN3CCCCCC3)cccc2c1 | -28.1% | -13.2% | 4.8% | 23.1µM* | 29.1µM* | ?
C=CC[C@@H](CC(=O)N[C@H](CO)Cc1ccccc1)C(=O)N[C@@H](C)COC(=O)[C@@H](CC=C)Cc1ccc(F)cc1 | . | ? | . | 18.4µM* | ? | -15.6%
Cc1cc(Br)ccc1NCC(=O)N(C1CCCCC1)C1CCS(=O)(=O)C1 (configuration not stated) | . | . | . | . | . | 13.4%
O=C1NC2(C=Cc3c(ccc4ccccc34)O2)Oc2ccccc21 (configuration not stated) | -9.6% | ? | -3.6% | 23.1µM* | 23.1µM* | .
CC1CC(C)CN(S(=O)(=O)c2ccc(C(=O)Nc3nnc(C4CC4)o3)cc2)C1 (configuration not stated) | 0.562µM* | 5.5% | 0.631µM* | ? | ? | -0.2%
c1ccc(CN=C2NN=C(c3ccccc3)CS2)cc1 | ? | ? | -75.6% | ? | ? | ?
O=C(NC1C2CC3CC(C2)CC1C3)c1cccc2c(Br)cccc12 (configuration not stated) | . | . | . | . | . | -0.5%
CC1(C(=O)Nc2cccc(Oc3ccccc3)c2)CCN1Cc1cc2ccccc2o1 (configuration not stated) | . | . | . | ? | 23.1µM* | 4.1%
Nc1cccc2ncccc12 | . | . | . | . | . | -29.1%
COc1cc(NS(C)(=O)=O)ccc1Nc1c2ccccc2nc2ccccc12 | 20µM* | ? | 1.0% | 0.13µM* | 0.206µM* | ?
